# According to the supplement of paper PMC8728848:
# The full list was thinned out, with the strongest signals kept by preference.
# B1: SUN4 (Saccharomyces cerevisiae), P53616 (protein)
# chain: MGSSHHHHHHSSGLVPRGSHNGSIYGDLADFSGPYEKFEDGTIPCGQFPSGQGVIPISWLDEGGWSGVENTDTSTGGSCKEGSYCSYACQPGMSKTQWPSDQPSDGRSIGGLLCKDGYLYRSNTDTDYLCEWGVDAAYVVSELSNDVAICRTDYPGTENMVIPTYVQAGDSLPLTVVDQDTYYTWQGLKTSAQYYVNNAGISVEDACVWGSSSSGVGNWAPLNFGAGSSDGVAYLSLIPNPNNGNALNFNVKIVAADDSSTVNGECIYENGSFSGGSDGCTVSVTAGKAKFVLYN
# What was measured:
# Assay in all cases: glycan array binding signal (z-score within array); higher = stronger binding
# Settings in all cases: glycan notation: IUPAC condensed, linker removed
# [1] = molecular target: Fuc(a1-2)Gal(b1-3)GalNAc(b1-3)Gal(a1-4)Gal(b1-4)Glc
# How it was run: (§1)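 Glycan array binding is given as a within-array Z-score, which can be read as non-binding when negative. The arrays, 3228 of them, came from the Consortium for Functional Glycomics database and were retained only where the protein sequence was available. Z-scores were averaged across arrays of the same protein sequence at different concentrations or buffers and across linkers.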
# [2] = molecular target: Fuc(a1-2)Gal(b1-3)[Fuc(a1-4)]GlcNAc
# How it was run: as §1
# [3] = molecular target: Fuc(a1-2)Gal(b1-3)[Fuc(a1-4)]GlcNAc(b1-2)Man(a1-3)[Fuc(a1-2)Gal(b1-3)[Fuc(a1-4)]GlcNAc(b1-2)Man(a1-3)]Man(b1-4)GlcNAc(b1-4)GlcNAc
# How it was run: as §1
# [4] = molecular target: Fuc(a1-2)Gal(b1-3)[Fuc(a1-4)]GlcNAc(b1-3)[Gal(b1-4)GlcNAc(b1-6)]Gal(b1-4)Glc
# How it was run: as §1
# [5] = molecular target: Fuc(a1-2)Gal(b1-4)GlcNAc(b1-2)Man
# How it was run: as §1
# [6] = molecular target: Fuc(a1-2)[Gal(a1-3)]Gal(b1-3)GlcNAc(b1-6)GalNAc
# How it was run: as §1
# [7] = molecular target: Fuc(a1-2)[Gal(a1-3)]Gal(b1-4)[Fuc(a1-3)]GlcNAc(b1-3)GalNAc
# How it was run: as §1
# [8] = molecular target: Fuc(a1-2)[GalNAc(a1-3)]Gal(b1-3)GlcNAc(b1-6)GalNAc
# How it was run: as §1
# [9] = molecular target: Fuc(a1-2)[GalNAc(a1-3)]Gal(b1-4)Glc
# How it was run: as §1
# [10] = molecular target: Gal(a1-3)Gal(b1-3)GlcNAc(b1-2)Man(a1-3)[Gal(a1-3)Gal(b1-3)GlcNAc(b1-2)Man(a1-6)]Man(b1-4)GlcNAc(b1-4)GlcNAc
# How it was run: as §1
# [11] = molecular target: Gal(a1-3)Gal(b1-3)[Fuc(a1-4)]GlcNAc(b1-2)Man(a1-3)[Gal(a1-3)Gal(b1-3)[Fuc(a1-4)]GlcNAc(b1-2)Man(a1-6)]Man(b1-4)GlcNAc(b1-4)GlcNAc
# How it was run: as §1
# [12] = molecular target: Gal(a1-3)Gal(b1-4)[Fuc(a1-3)]GlcNAc(b1-2)Man(a1-3)[Gal(a1-3)Gal(b1-4)[Fuc(a1-3)]GlcNAc(b1-2)Man(a1-6)]Man(b1-4)GlcNAc(b1-4)GlcNAc
# How it was run: as §1
# [13] = molecular target: Gal(a1-4)Gal(b1-4)GlcNAc(b1-3)Gal(b1-4)Glc
# How it was run: as §1
# Gal(a1-6)Glc = molecular target: Gal(a1-6)Glc
# How it was run: as §1
# Gal(b1-3)GalNAc(b1-3)Gal = molecular target: Gal(b1-3)GalNAc(b1-3)Gal
# How it was run: as §1
# [14] = molecular target: Gal(b1-3)GalNAc(b1-3)Gal(a1-4)Gal(b1-4)Glc
# How it was run: as §1
# [15] = molecular target: Gal(b1-3)GlcNAc(b1-2)Man(a1-3)[Gal(b1-3)GlcNAc(b1-2)Man(a1-6)]Man(b1-4)GlcNAc(b1-4)[Fuc(a1-6)]GlcNAc
# How it was run: as §1
# [16] = molecular target: Gal(b1-3)GlcNAc(b1-3)Gal(b1-4)GlcNAc(b1-2)Man(a1-3)[Gal(b1-3)GlcNAc(b1-3)Gal(b1-4)GlcNAc(b1-2)Man(a1-6)]Man(b1-4)GlcNAc(b1-4)GlcNAc
# How it was run: as §1
# [17] = molecular target: Gal(b1-3)GlcNAc(b1-3)Gal(b1-4)[Fuc(a1-3)]GlcNAc(b1-6)[Gal(b1-3)GlcNAc(b1-3)]Gal(b1-4)Glc
# How it was run: as §1
# [18] = molecular target: Gal(b1-3)GlcNAc(b1-3)GalNAc
# How it was run: as §1
# [19] = molecular target: Gal(b1-3)GlcNAc(b1-6)[Gal(b1-3)]GalNAc
# How it was run: as §1
# [20] = molecular target: Gal(b1-3)[Fuc(a1-4)]GlcNAc(b1-6)GalNAc
# How it was run: as §1
# Gal(b1-4)Glc6S = molecular target: Gal(b1-4)Glc6S
# How it was run: as §1
# [21] = molecular target: Gal(b1-4)GlcNAc(b1-2)Man(a1-3)[Gal(b1-4)GlcNAc(b1-2)Man(a1-6)]Man(b1-4)GlcNAc(b1-4)[Fuc(a1-6)]GlcNAc
# How it was run: as §1
# [22] = molecular target: Gal(b1-4)GlcNAc(b1-2)[Gal(b1-4)GlcNAc(b1-4)]Man(a1-3)[GlcNAc(b1-4)][Gal(b1-4)GlcNAc(b1-2)Man(a1-6)]Man(b1-4)GlcNAc(b1-4)GlcNAc
# How it was run: as §1
# [23] = molecular target: Gal(b1-4)GlcNAc(b1-3)Gal(b1-4)GlcNAc(b1-2)Man(a1-3)[Gal(b1-4)GlcNAc(b1-3)Gal(b1-4)GlcNAc(b1-2)Man(a1-6)]Man(b1-4)GlcNAc(b1-4)GlcNAc
# How it was run: as §1
# [24] = molecular target: Gal(b1-4)GlcNAc(b1-3)Gal(b1-4)GlcNAc(b1-2)Man(a1-3)[Gal(b1-4)GlcNAc(b1-3)Gal(b1-4)GlcNAc(b1-2)Man(a1-6)]Man(b1-4)GlcNAc(b1-4)[Fuc(a1-6)]GlcNAc
# How it was run: as §1
binder,measurement,setting,value
B1,glycan array binding signal (z-score),[1],0.954
same,glycan array binding signal (z-score),[2],-0.752
same,glycan array binding signal (z-score),[3],-0.207
same,glycan array binding signal (z-score),[4],0.297
same,glycan array binding signal (z-score),[5],0.324
same,glycan array binding signal (z-score),[6],-0.368
same,glycan array binding signal (z-score),[7],-0.487
same,glycan array binding signal (z-score),[8],-0.525
same,glycan array binding signal (z-score),[9],-0.935
same,glycan array binding signal (z-score),[10],1.63
same,glycan array binding signal (z-score),[11],1.91
same,glycan array binding signal (z-score),[12],3.09
same,glycan array binding signal (z-score),[13],-0.077
same,glycan array binding signal (z-score),Gal(a1-6)Glc,-1.22
same,glycan array binding signal (z-score),Gal(b1-3)GalNAc(b1-3)Gal,-0.668
same,glycan array binding signal (z-score),[14],0.295
same,glycan array binding signal (z-score),[15],-0.257
same,glycan array binding signal (z-score),[16],0.342
same,glycan array binding signal (z-score),[17],-0.488
same,glycan array binding signal (z-score),[18],-0.163
same,glycan array binding signal (z-score),[19],0.101
same,glycan array binding signal (z-score),[20],0.835
same,glycan array binding signal (z-score),Gal(b1-4)Glc6S,-0.03
same,glycan array binding signal (z-score),[21],0.829
same,glycan array binding signal (z-score),[22],0.208
same,glycan array binding signal (z-score),[23],2.66
same,glycan array binding signal (z-score),[24],2
